# Only some compounds are listed: those with a hit (about 14% of all), similar ones and a draw of the others.
# MARV entry inh: qHTS for inhibitors of binding or entry into cells for Marburg Virus. Marburg virus pseudotyped entry inhibition, cell reporter. Potency, µM (top dose mostly 37.8 µM), actives largely listed as inhibitors. 300,000 compounds, 1.8% hits; calls by dose curve; tested in HEK293 cells
# LASV entry inh: qHTS for Inhibitors of binding or entry into cells for Lassa Virus | AID 540256, 2011 | 300,000 compounds, 1.2% hits | Lassa virus pseudotype entry inhibition, cell reporter | Potency, µM (top dose mostly 37.9 µM), most hits filed as inhibitors; calls by dose curve; tested in HEK293 cells; note: nearly all actives have a fitted effect of over 50% in size
# Pf growth 96h: Primary qHTS for delayed death inhibitors of the malarial parasite plastid, 96 hour incubation. AID 504834, 2011. 320,000 compounds, 6.9% hits. P. falciparum luciferase reporter growth, 96 h. Potency, µM (titrated, usually from 28.7 µM), hits mostly inhibitors
#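 P. falciparum expressing integrated firefly luciferase, in erythrocytes at 2% hematocrit, 0.05% parasitemia, incubated with compounds 96 h at 37 C, 5% CO2. Growth inhibition read as loss of luminescence; two-generation exposure targets delayed-death apicoplast inhibitors.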
# Pf growth 48h: Primary qHTS for delayed death inhibitors of the malarial parasite plastid, 48 hour incubation; 310,000 compounds, 5.9% hits; Potency, µM (highest dose often 28.7 µM), usual class: inhibitors; P. falciparum luciferase growth in erythrocytes, 48 h; AID 504832, 2011
#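 Parasite viability was followed by luminescence of a genomically integrated firefly luciferase. Cultures held 0.1% parasitemia at 2% hematocrit (final), incubated under 5% CO2 at 37 C.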
# HCMV antiviral: qHTS Assay for inhibitors of the human cytomegalovirus (HCMV); HFF cells, HCMV-luciferase reporter, 72 h; active compounds read low; activity change, negative = inhibition, % at 57.5 µM; 410,000 compounds, 4.5% hits; in the data active = activity change below about -60%; inconclusive = no clear call, values can overlap the other calls; inactive = above about -39%
#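 Steps: HFFs plated, 16 h 37C; compounds added; HCMV-luciferase added to MOI 1 PFU/cell; 72 h 37C; OneGlo reagent, 5 min room temperature; luminescence read, normalized to controls.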
# HCV inhibitor: qHTS Assay for Inhibitors of Hepatitis C Virus (HCV) | Huh7.5.1 HCVcc-Cre infection, luciferase reporter, 44 h | Potency, µM (titrated, usually from 41.8 µM), most hits filed as inhibitors | 340,000 compounds, 3.4% hits | AID 651820, 2012
#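 Infectious HCVcc-Cre (~0.5 moi) was added to cells just after compound, with cells seeded 4 h earlier at 1,000 per well. Luciferase activity after 44 h culture reported infection; substrate was incubated 15 min at room temperature before reading.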
# Numbers stand for hits; – = inactive; ? = inconclusive; · = no result given; [ ] = dose if it differs, or a comment. Unless noted, calls come from the whole dose curve; as a rule, active = well fitted inhibition curve with a large enough effect; inconclusive = small, poorly fitted or top-dose-only effect, or another doubt; inactive = no such curve, though single readings can be large or run the other way.
SMILES,MARV entry inh,LASV entry inh,Pf growth 96h,Pf growth 48h,HCMV antiviral,HCV inhibitor
Cc1ccc(N=C(N)N=C(N)N)cc1,·,·,?,9.3µM,–,–
COc1ccc(-c2nc(C)c(CCNC(=O)C(=O)Nc3ccccc3C#N)s2)cc1OC,·,–,·,·,–,·
Cc1nc(SCC#N)c2c(C)c(C)sc2n1,?,–,9.3µM,–,–,–
Cc1ccccc1OCCn1cc(C(=S)N2CCCC2)c2ccccc21,?,–,·,·,–,11µM
COc1ccc(N(CC(=O)N2CCOCC2)S(C)(=O)=O)cc1Cl,?,–,11.7µM,–,–,–
COC(=O)[C@@]12C[C@@H](CC(=O)NCC34CC5CC(CC(C5)C3)C4)C(=O)N(Cc3cccc4ccccc34)C1=CCC(C)(C)C2,·,·,·,·,–,·
CCCc1nc2ccccc2c(C(=O)OCC(=O)N2CCc3ccccc32)c1CC,?,?,8.28µM,?,–,8.91µM
CCCc1cc(=O)oc2c(C)c(O[C@@H]3O[C@H](CO)[C@@H](O)[C@H](O)[C@H]3O)ccc12,–,–,–,–,-66.0,?
Clc1cccc(CN2CCN(Cc3ccco3)CC2)c1,–,?,–,–,–,–
Cc1ccc(C(=O)Nc2cccc(C(=O)OCc3cc(=O)n4c5c(sc4n3)CCCC5)c2)cc1,·,–,·,·,-88,·
CCOc1ccccc1N(CC(=O)Nc1cccc(OC)c1)S(=O)(=O)c1ccccc1,?,?,–,?,-107,–
CCCCC1(Cc2ccc([N+](=O)[O-])cc2)C(=O)N(c2ccccc2)N(c2ccccc2)C1=O,7.9µM,?,?,4.1µM,-98,13µM
COc1cc2ncnc(NCc3cccc(F)c3F)c2cc1OC,·,·,?,·,?,–
Cc1cccc(S(=O)(=O)N2C[C@@H](O)COC[C@@H]3O[C@H](CC(=O)NCCCN4CCOCC4)CC[C@H]32)c1,·,·,·,·,–,·
O=C(CCc1nnc2n(Cc3ccccc3)c(=O)c3ccccc3n12)NCCCN1CCCCC1,?,–,?,–,-62.0,–
CC(=O)c1sc(NC(=O)C2(F)C(F)(F)C(F)(F)C(F)(F)C(F)(F)C2(F)F)nc1C,2.6µM,1.6µM,–,8.3µM,-98,10µM
Cc1ccc(O)c(C(=O)c2cc(C#N)c(=O)n(Cc3ccccc3)c2)c1,?,?,–,–,?,?
O=C(NCc1ccccc1)C(c1ccc(F)cc1)N(Cc1cccs1)C(=O)c1cnccn1 (stereo not drawn),–,–,–,–,–,–
COc1ccc(S(=O)(=O)Nc2ccc3c(c2)N(C(C)=O)CCC3)cc1OC,–,–,?,?,–,–
O=c1oc(-c2ccccc2[N+](=O)[O-])nc2ccccc12,–,–,?,–,–,–
CCOc1ccccc1OCC(=O)N/N=C(\C)Cc1ccc(OC)cc1,?,?,?,–,–,–
COc1ccc(CNC(=O)c2ccc(Cn3c(=O)c4cccn4c4cccnc43)cc2)c(OC)c1,·,–,·,·,–,·
O=c1ccc2[n+]([O-])c3ccc(O)cc3oc-2c1,·,·,4.7µM,1.9µM,-61,–
CC(=O)N1CCN(c2ccnc3cc(Cl)ccc23)CC1,–,–,12µM,?,?,–
C=CCn1c(O)c(N=Nc2ccccc2[N+](=O)[O-])c2ccccc21,·,·,·,·,–,·
SMILES,MARV entry inh,LASV entry inh,Pf growth 96h,Pf growth 48h,HCMV antiviral,HCV inhibitor
CC1CCCCN1CCNC(=O)c1ccc2c(c1)N(Cc1cccc(Cl)c1)C(=O)c1ccccc1S2=O (stereo not drawn),?,?,–,2.9µM,–,?
CCC1=NN(C(=O)c2ccc(Cl)cc2)C(O)(c2ccccc2)C1 (stereo not drawn),·,·,3.3µM,?,–,–
CCCCOc1ccc(-c2cnc3ccccc3n2)cc1,?,?,?,–,–,–
Cc1ccc(Cn2cc(CN3CC(N4CCN(C5CCN(C)CC5)CC4)CS3(=O)=O)nn2)cc1 (stereo not drawn),·,·,·,·,–,·
Cc1ccc(C(=O)Nc2nnc([C@H]3C[C@H](O)[C@@H](CO)O3)s2)cc1,·,·,·,·,–,·
COc1ccc(C(=O)N/N=C/c2ccc(OC(=O)c3cccs3)cc2)cc1,?,–,–,–,–,–
CNCc1ccccc1OCC(=O)Nc1ccccc1,–,–,–,·,–,–
CCN(C(=O)c1cc2c(s1)-c1ccccc1S(=O)(=O)C2)c1cc(OC)ccc1OC,·,·,?,9.3µM,–,10µM
Cc1ccc(NCc2nnc(SCC(=O)N3CCc4ccccc43)n2C)cc1,–,–,4.65µM,–,–,–
CC(=O)N1CCOc2cc(S(=O)(=O)Nc3cccc(C(F)(F)F)c3)c(Cl)cc21,·,–,?,13.1µM,–,·
Cc1sc(N)nc1-c1ccc2c(c1)OCCO2,·,·,?,–,–,–
Cc1cccc(OCc2nnc(SCC(=O)Nc3ccc(C)cc3C)o2)c1,–,–,·,·,–,·
Cc1c(NC(=O)c2ccc([N+](=O)[O-])o2)cccc1-c1nc2ncccc2o1,?,–,–,12µM,-86,?
O=C(O)c1ccc(NC(=O)c2cn(-c3ccccc3)nc2-c2cccc(Cl)c2)cc1,?,–,11.7µM,–,–,–
CC(=O)N1CCc2cc(S(=O)(=O)Nc3ccc(C)cc3)ccc21,?,–,–,–,-63.7,–
Cc1ccc(NC(=O)CCC(=O)N/N=C/c2cccnc2)cc1,–,–,3.7µM,–,–,–
CCCn1cc(SCC(=O)Nc2ccc3c(c2)OCO3)c2ccccc21,·,·,10µM,?,-65,14µM
COC(=O)C1=C(C(=O)OC)[C@@H]2N(C)c3ccccc3[C@@]23C[C@@H](CO)N(C(=O)NCCBr)C3=N1,·,·,?,9.28µM,–,?
COc1ccc(CCNC(=O)c2cc3sc(Cl)cc3n2C)cc1OC,·,·,9.3µM,–,–,?
CC(C)(CN1CCN(C(c2ccccc2)c2ccccc2)CC1)NS(=O)(=O)c1ccccc1,?,?,10.4µM,11.7µM,?,?

# Compound activity from PubChem.
